In PubChem BioAssay AID504914 (The Scripps Research Institute Molecular Screening Center, 2011):
The other results are listed elsewhere or left out. Values without a mark were called inactive. How the calls were made is not given here.

target: 5-hydroxytryptamine receptor 5A (Homo sapiens) (UniProt P47898); assay: HTR5A inverse agonists, counter-screen for OPRM1-OPRD1 inverse agonist project, cell-based, luminescence (AID 504914); conditions: HTR5A-expressing cells, inverse agonism, at 9.3 µM, hits give high values;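 further: 0% = cells with DMSO and 100% = no-cell wells with DMSO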
Sequence (P47898 whole entry, looked up): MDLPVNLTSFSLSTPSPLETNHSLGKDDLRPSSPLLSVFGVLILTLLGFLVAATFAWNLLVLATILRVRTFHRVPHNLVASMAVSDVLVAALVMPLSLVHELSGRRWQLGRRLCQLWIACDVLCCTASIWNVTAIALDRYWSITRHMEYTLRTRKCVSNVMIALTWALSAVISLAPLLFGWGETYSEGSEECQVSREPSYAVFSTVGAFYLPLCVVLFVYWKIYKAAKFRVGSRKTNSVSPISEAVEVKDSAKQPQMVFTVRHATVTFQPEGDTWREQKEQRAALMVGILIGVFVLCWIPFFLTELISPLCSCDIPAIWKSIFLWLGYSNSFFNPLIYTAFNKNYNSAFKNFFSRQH

Row | Compound | inhibition [%]
1 | N#CC1=C(N)C(C#N)(C#N)[C@H](c2ccsc2)[C@H]2COCC=C12 | -8.6
2 | CCOc1ccc(NC(=O)c2cccc3c2C(=O)N(CC2CCCO2)C3)cc1 (stereo unspecified) | -4.42
3 | Cc1ccc(NNC(=O)c2cccs2)cc1Cl | -15
4 | CCOC(=O)CN1C(=O)C(O)(CC(=O)c2ccccn2)c2ccccc21 (stereo unspecified) | 10.2
5 | Oc1ccc(N=Nc2nccs2)c(O)c1 | 23.3
6 | Cc1ccc2c(c1)C(O)(CC(=O)c1cccnc1)C(=O)N2 (stereo unspecified) | 0
7 | O=C(CCl)NNc1cccc(Cl)n1 | 8.61
8 | CN(C)/C=C1/Nc2ccccc2C1=O | 5.59
9 | Cc1ccc(C(=O)CNc2ccc(F)cc2)cc1 | -0.52
10 | O=C1C(=O)N(CC2COc3ccccc3O2)c2ccccc21 (stereo unspecified) | 12
11 | Cc1cccc(N=Nc2c(O)[nH]c3ccc(F)cc23)c1 | 22.6
12 | C=CCn1c(N)c(C(=O)OCC(C)C)c2nc3ccccc3nc21 | 10.8
13 | O=C1C(=O)N(c2ccccc2)c2ccccc21 | 19
14 | O=[N+]([O-])/C=C/c1ccc2c(ccn2Cc2ccccc2)c1 | -16.4
15 | CN(c1ccccc1)S(=O)(=O)c1ccc(NC(=O)COc2ccccc2)cc1 | -4.8
16 | CSCCC(NC(=O)COc1ccccc1)C(=O)OCC(=O)c1cc2ccccc2o1 (stereo unspecified) | 12
17 | CN(O)C(=S)c1ccccc1 | 26.7
18 | CCOC(=O)CN1C(=O)C(=O)c2cc(C)ccc21 | 12.5
19 | Cc1ccc(NC2(C#N)C(=O)Nc3ccccc32)cc1 (stereo unspecified) | -97.2
20 | CCCCC(=O)NNC(=S)NC(=O)C(c1ccccc1)c1ccccc1 | -76
21 | COC(=O)Cc1c(-c2[nH]c3ccccc3c2CC(=O)OC)[nH]c2ccccc12 | -66.2
22 | Cc1cccc2c1N(CCOc1ccccc1)C(=O)C2=O | 10.3
23 | COc1cc(NS(=O)(=O)c2ccc3ccccc3c2)c2ncccc2c1 | -111
24 | Cc1cccc(C)c1NC(=O)C(Cl)C(=O)c1ccccc1 (stereo unspecified) | -75.6
25 | Cc1cccc2c1N(CC(=O)OC(C)C)C(=O)C2=O | -14.5
26 | CC(C)OC(=O)CN1C(=O)C(=O)c2ccccc21 | 4.72
